Screens from PubChem BioAssay.
Compounds with a hit are over-represented: about 1.6% of the library has one in this group of screens.
KCNQ2 inh: blocks the rat KCNQ2 potassium channel. 310,000 compounds, 1.1% hits. O88943. CHO-K1 KCNQ2, FluxOR thallium flux, 20 min; hits give low values. B-score at 10 µM;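 active = fluorescence ratio B-score at most minus 3 library SDs, with starting brightness B-score within 2 library SDs, cut at about -5.5 in these data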
KCNQ2 enhance: KCNQ2 (rat) channel potentiation; O88943; CHO-K1 KCNQ2, FluxOR thallium flux fluorescence; hits give high values; B-score at 10 µM; 310,000 compounds, 0.54% hits;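 active = fluorescence ratio B-score at least 3 SD of library B-scores, with initial fluorescence B-score within 3 of them, cut at about 5.3 in these data; same plate scores as AID 2156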;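 note: B-score of peak minus minimum over baseline fluorescence ratio after K+ and Tl+ stimulus; positive B-score means potentiation of KCNQ2 with more thallium influx and brighter signal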
Kir21 confirm: confirmation of mouse Kir2.1 potassium channel inhibitors. 2,300 compounds, 41% hits. Tl flux remaining, % of negative control (hits give low values), % at 10 µM. shares compounds with KCNQ2 enhance. AID 2032. Kir2.1-expressing cells, FluxOR thallium flux fluorescence; hits give low values;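 active = Primary-screen hit whose thallium flux fell at least 3 control SD below untreated wells in both duplicates, with normal baseline fluorescence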;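 note: 0% = blank wells without stimulus and 100% = stimulated no-compound controls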
HEK293 Tl flux: alters thallium flux in parental HEK293 cells, Kir2.1 counter-screen; shares compounds with KCNQ2 enhance; FluxOR thallium flux fluorescence; 0% = unstimulated blank wells; FluxOR signal as % of negative control (100 = no effect), % at 10 µM; 2,300 compounds, 19% hits; AID 2105;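 active = dye signal at least 3 control SD above or below untreated wells in both duplicates, raw fluorescence within 3, either direction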;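 note: percent is based on the flux ratio of peak minus minimum fluorescence over baseline F0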
CHO-K1 ctr: counter-screen for KCNQ2 potentiators: effect in parental CHO-K1 cells | shares compounds with KCNQ2 enhance | AID 2282 | 1,200 compounds, 43% hits | FluxOR thallium flux fluorescence; zero = vehicle mean+3SD, 100% = vehicle-minus-blank window | activity increase over 3SD of controls, % at 10 µM;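 active = signal rise of at least 3 SD above the untreated control mean, in both duplicate wells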;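 note: counter screen of KCNQ2 potentiator hits so any rise reflects channel-independent effects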
KCNQ1 sel pot: tests whether KCNQ2 potentiators also act on human KCNQ1 | activation over 3SD threshold, % at 10 µM | CHO KCNQ1 stable, FluxOR thallium flux fluorescence; beyond 3SD, as % of vehicle-control signal | AID 2283 | 1,200 compounds, 28% hits | shares compounds with KCNQ2 enhance;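 active = fluorescence ratio rise of at least 3 SD of vehicle wells above their mean, in both replicate wells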;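 note: 0% = vehicle mean plus 3 SD and 100% = vehicle minus unstimulated blank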
Target sequence (P51787 whole entry, looked up): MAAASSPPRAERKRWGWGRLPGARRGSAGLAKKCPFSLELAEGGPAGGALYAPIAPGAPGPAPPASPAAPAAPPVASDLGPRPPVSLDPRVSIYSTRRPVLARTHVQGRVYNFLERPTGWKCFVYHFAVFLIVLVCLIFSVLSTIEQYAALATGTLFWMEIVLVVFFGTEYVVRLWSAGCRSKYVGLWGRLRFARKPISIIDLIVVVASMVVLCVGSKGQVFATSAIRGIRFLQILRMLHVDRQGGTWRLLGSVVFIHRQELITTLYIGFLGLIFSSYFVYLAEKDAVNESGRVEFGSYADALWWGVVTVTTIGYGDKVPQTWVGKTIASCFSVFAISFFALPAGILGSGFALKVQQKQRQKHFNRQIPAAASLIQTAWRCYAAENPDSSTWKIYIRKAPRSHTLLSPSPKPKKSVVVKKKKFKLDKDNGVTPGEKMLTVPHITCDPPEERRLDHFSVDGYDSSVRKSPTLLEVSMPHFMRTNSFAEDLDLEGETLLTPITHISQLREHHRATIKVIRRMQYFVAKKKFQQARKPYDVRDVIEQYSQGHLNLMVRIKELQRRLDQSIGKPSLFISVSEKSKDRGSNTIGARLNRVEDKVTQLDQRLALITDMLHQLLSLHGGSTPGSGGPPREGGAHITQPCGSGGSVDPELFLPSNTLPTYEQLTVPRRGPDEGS
KCNQ2 pot conf: confirmation of rat KCNQ2 potassium channel potentiators; shares compounds with KCNQ2 enhance; CHO-KCNQ2 cells, FluxOR thallium flux fluorescence; potentiation, less the hit threshold, % at 10 µM; 1,200 compounds, 68% hits;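 active = fluorescence ratio rising 3 SD or more over the vehicle control mean in both replicates, plus primary screen hit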;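 note: peak minus minimum thallium fluorescence divided by baseline after K/Tl stimulus; 0% = vehicle mean plus 3 SD and 100% = vehicle minus unstimulated blank difference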
Kir2-1 sel: tests whether KCNQ2 potentiators also affect mouse Kir2.1; HEK293 Kir2.1, FluxOR thallium flux fluorescence; 1,200 compounds, 2% hits; activity over 3SD threshold, % at 10 µM; shares compounds with KCNQ2 enhance;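 active = fluorescence ratio rise of at least 3 SD above the vehicle-control mean, seen in both replicates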;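 note: 0% = vehicle mean plus 3 SD and 100% = vehicle minus no-stimulus blank window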
KCNQ2 W236L MoA: KCNQ2 potentiators acting on retigabine-insensitive rat KCNQ2 W236L mutant; shares compounds with KCNQ2 enhance; CHO KCNQ2-W236L, automated patch clamp current; current increase over 3SD of negative controls (%), hits give high values, % at 25 µM; 940 compounds, 10% hits;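 active = current increase at least 3 SD of the untreated controls above them in both duplicate recordings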
The depositor's hits bear a star; i = inactive; nt = no result shown.

SMILES | KCNQ2 inh | KCNQ2 enhance | Kir21 confirm | HEK293 Tl flux | others
O=C(N/N=C/c1ccccn1)c1cc(-c2ccccc2)nc2ccccc12 | i | 10.8* | i | i | CHO-K1 ctr=221.8*;KCNQ1 sel pot=81.3*;KCNQ2 pot conf=12.7*;Kir2-1 sel=-27.0;KCNQ2 W236L MoA=i
O=C(Nc1ccccc1)C(Cl)C(=O)c1ccccc1 (stereo not drawn) | i | nt | 66.5%* | 70.0%*
CCn1cc(CCC(=O)NC(C)c2ccccc2)c2ccccc21 (stereo not drawn) | i | 0.65 | i | i
COc1ccc(Cl)cc1NS(=O)(=O)c1ccc(OC)c(OC)c1 | i | nt | 51.0%* | 139.5%*
CC(Oc1cc(Cl)ccc1Cl)C(=O)N/N=C\c1ccnn1C (stereo not drawn) | i | 0.89 | nt | nt
CN(Cc1ccon1)C(=O)C1CCC(=O)N(Cc2ccc(Cl)cc2)C1 (stereo not drawn) | i | nt | nt | nt
COc1ccc(Cl)cc1NC(=O)CN(C)Cc1cccs1 | i | nt | nt | nt
CC1CCN(c2ccccc2NC(=S)NC(=O)c2ccco2)CC1 | i | 5.86* | i | i | CHO-K1 ctr=-4.7;KCNQ1 sel pot=-7.5;KCNQ2 pot conf=-7.4;Kir2-1 sel=-30.0
COC(=O)c1sccc1NC(=O)Cn1nnc(-c2ccccc2C)n1 | i | nt | nt | nt
O=c1c(Cc2c(F)cccc2Cl)c(O)ccn1Cc1ccc(F)cc1 | i | nt | nt | nt
NS(=O)(=O)c1ccc(CCNc2ccnc3cc(Cl)ccc23)cc1 | i | nt | nt | nt
CCC(C)c1ccc(NC(=O)C/C(C)=N/NC(=O)c2cnccn2)cc1 (stereo not drawn) | i | 0.68 | nt | nt
CC(C)(C)c1ccc(OCCC(=O)NCC(c2cccs2)N2CCOCC2)cc1 (stereo not drawn) | i | 7.04* | nt | nt | CHO-K1 ctr=-8.6;KCNQ1 sel pot=123.2*;KCNQ2 pot conf=19.1*;Kir2-1 sel=-60.0;KCNQ2 W236L MoA=i
C=CCc1ccc(OCCCNCc2ccccc2)c(OC)c1 | i | 3.34 | 41.5%* | i
Cn1c(=S)[nH]c2sc3c(c2c1=O)CCC(C(C)(C)C)C3 (stereo not drawn) | i | 18.5* | i | 467.0%* | CHO-K1 ctr=-1.4;KCNQ1 sel pot=-11.4;KCNQ2 pot conf=85.3*;Kir2-1 sel=1.4*;KCNQ2 W236L MoA=i
CC(C)(CO)NCc1ccccc1OCC(=O)Nc1ccccc1 | i | nt | nt | nt
CSc1ccccc1NC(=O)CN(C)Cc1cccc(Cl)c1 | i | nt | nt | nt
CCSc1nc2ccccc2c(=O)n1C1CCOC(C)(C)C1 (stereo not drawn) | i | nt | nt | nt
CCOC(=O)N1CCN(C(=O)c2cc(COc3cccc(C(F)(F)F)c3)on2)CC1 | i | 0.66 | nt | nt
CCOC(=O)c1sc(=S)n(-c2ccccc2)c1NC(C)=O | i | 7.47* | nt | nt | CHO-K1 ctr=34.6*;KCNQ1 sel pot=3.6*;KCNQ2 pot conf=7.8*;Kir2-1 sel=-60.9;KCNQ2 W236L MoA=i
O=c1c2ccc(Cl)cc2nc(-c2ccc([N+](=O)[O-])cc2)n1O | i | 13.6* | i | 303.5%* | CHO-K1 ctr=5.3*;KCNQ1 sel pot=-13.8;KCNQ2 pot conf=41.6*;Kir2-1 sel=-13.2;KCNQ2 W236L MoA=i
O=C(CSc1nc(=O)n2ccccc2n1)Nc1ccc2c(c1)OCO2 | i | 2.1 | nt | nt
Cc1ccc(C(C)C)cc1S(=O)(=O)NCc1ccccn1 | i | nt | 67.0%* | i
O=C(c1ccc2c(c1)OCO2)C1CCCN(Cc2ccc(OC(F)F)cc2)C1 (stereo not drawn) | i | nt | i | 122.5%*
COc1ccccc1NS(=O)(=O)c1cc(C(=O)NCc2ccco2)ccc1C | i | nt | nt | nt
SMILES | KCNQ2 inh | KCNQ2 enhance | Kir21 confirm | HEK293 Tl flux | others
Cc1cccc(N(CC(=O)N2CCCCCC2)S(C)(=O)=O)c1 | i | nt | nt | nt
O=C1ON=C(c2ccccc2)/C1=C/c1ccc(O)cc1 | i | nt | i | i
OCCc1c[nH]c2ccc(C(F)(F)F)cc12 | i | 1.73 | nt | nt
CCOC(=O)CSC1=C(C#N)C(c2ccc(Cl)cc2)CC(=O)N1 (stereo not drawn) | i | 0.03 | 47.0%* | i
CCOc1ccc(N2CC(C(=O)N3CCN(c4ccccn4)CC3)CC2=O)cc1 (stereo not drawn) | i | 0.92 | nt | nt
COC(=O)c1sccc1NC(=O)c1cc(-c2cccc(C)c2)nc2ccccc12 | i | nt | nt | nt
COc1ccc(C(CNC(=O)CSc2ccc(Br)cc2)N2CCOCC2)cc1 (stereo not drawn) | i | 1.4 | nt | nt
CN(C)CCc1cc2c(c3c1ccc1ccccc13)OCO2 | i | nt | 16.0%* | i
Cc1cccc(-n2c(=S)[nH]c3sc4c(c3c2=O)CCc2ccccc2-4)c1 | i | 5.61* | i | 195.5%* | CHO-K1 ctr=-10.8;KCNQ1 sel pot=-25.5;KCNQ2 pot conf=-10.4;Kir2-1 sel=-25.4;KCNQ2 W236L MoA=i
c1ccc(-c2cc(NCCN3CCCCC3)c3ccccc3n2)cc1 | i | 0.01 | nt | nt
NC(=O)Cn1nnc(-c2ccc(NC(=O)c3ccc(F)cc3)cc2)n1 | i | 0.09 | nt | nt
Cc1oc2ccc(O)c(CN(C)C)c2c1C(=O)c1ccccc1 | i | nt | nt | nt
O=C(CSC1=NCCS1)NC(NC(=O)CSC1=NCCS1)c1ccccc1 | i | 0.49 | nt | nt
N=c1n(Cc2ccccc2)c2ccccc2n1CC(O)COc1ccccc1 (stereo not drawn) | i | nt | 38.5%* | i
C=CCOc1c(Br)cc(CNc2ccc3[nH]c(=O)[nH]c3c2)cc1OCC | i | 0.68 | nt | nt
Cc1nnc(SCC(=O)N(C2CCCCC2)C2CCS(=O)(=O)C2)n1N (stereo not drawn) | i | nt | nt | nt
CC1=C(C(=O)OCC2CCCCC2)C(c2cccc(O)c2)NC(=O)N1 (stereo not drawn) | i | 17.1* | i | i | CHO-K1 ctr=-11.0;KCNQ1 sel pot=-20.9;KCNQ2 pot conf=58.1*;Kir2-1 sel=-45.2;KCNQ2 W236L MoA=34.4%*
O=C(Nc1ccccc1Br)c1ccccc1-c1ccccc1 | i | nt | nt | nt
Cc1ccc(C(=O)N2CCN(c3ccccc3)CC2)cc1S(=O)(=O)N1CCCC1 | i | 1.72 | i | i
COc1cccc(CNc2cc(CSc3ccc(Cl)cc3)nc(C)n2)c1 | i | nt | 53.5%* | i
NS(=O)(=O)c1ccc(CCNC(=O)c2cc3ccccc3s2)cc1 | i | nt | nt | nt
COc1cccc(OC)c1C(=O)NNS(=O)(=O)c1ccc2ccccc2c1 | i | 2.17 | nt | nt
Cc1ccc(C(=O)c2cc([N+](=O)[O-])ccc2N2CCCCC2)cc1C | i | nt | nt | nt
O=C(Nc1nnc(-c2ccc3c(c2)CCCC3)o1)c1c(F)cccc1F | i | nt | nt | nt
COc1ccccc1N1CCN(C(=O)c2oc3cc(C)c(C)cc3c2C)CC1 | i | nt | nt | nt
O=C(Nc1nc(=O)c2ccccc2s1)c1ccc(F)cc1 | i | 5.81* | i | 173.5%* | CHO-K1 ctr=-4.1;KCNQ1 sel pot=-29.9;KCNQ2 pot conf=-12.2;Kir2-1 sel=-18.1
